Bioassay records as filed in PubChem.
HCMV inh: blocks human cytomegalovirus replication. HFF cells, HCMV-luciferase reporter, 72 h; active compounds read low. activity change, negative = inhibition, % at 57.5 µM. 410,000 compounds, 4.5% hits; in the data active = activity change below about -60%; inconclusive = no clear call, values can overlap the other calls; inactive = above about -39%; also: % is scaled to controls: 0 for no effect and ±100 for the full control effect
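Human foreskin fibroblasts infected with luciferase-reporter HCMV at MOI 1 PFU/cell, compounds at two doses. Luciferase measured 72 h post infection; normalized to buffer-only basal and Salinomycin (10uM) controls.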
Lassa entry inh: inhibitors of Lassa virus binding or cell entry; Lassa virus pseudotype entry inhibition, cell reporter; Potency, µM (doses to about 37.9 µM), for inactives: at the top dose activity change, negative = inhibition, actives largely listed as inhibitors; 300,000 compounds, 1.2% hits; calls by dose curve; tested in HEK293 cells; also: potency is read from the fitted curve at half-maximal effect; % is scaled to controls: 0 for no effect and ±100 for the full control effect; nearly all actives have a fitted effect of over 50% in size
HCV inhibitor: inhibitors of hepatitis C virus infection; Potency, µM (highest dose often 41.8 µM), inactives show at the top dose activity change, negative = inhibition, actives largely listed as inhibitors; 340,000 compounds, 3.4% hits; AID 651820; Huh7.5.1 HCVcc-Cre infection, luciferase reporter, 44 h; active = well fitted inhibition curve with a large enough effect; inconclusive = small, poorly fitted or top-dose-only effect, or another doubt; inactive = no such curve, though single readings can be large or run the other way; also: potency is read from the fitted curve at half-maximal effect; % is scaled to controls: 0 for no effect and ±100 for the full control effect
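Cells seeded at 1,000/well and cultured 4 h, then compounds added followed by HCVcc-Cre virus (~0.5 moi). After 44 h further culture, luciferase substrate was added, plates held 15 min at room temperature, and luminescence read for 15 sec.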
FMDV inh: antivirals against foot and mouth disease virus; FMDV antiviral cell-based qHTS; Potency, µM (top dose mostly 57.9 µM), inactives show top-dose activity change, negative = inhibition, actives largely listed as inhibitors; 410,000 compounds, 1.2% hits; AID 1159524; calls by dose curve; tested in HEK293T cells; also: read-out not given here; potency is read from the fitted curve at half-maximal effect; % is scaled to controls: 0 for no effect and ±100 for the full control effect; nearly all actives have a fitted effect of over 45% in size
SARS PLpro yeast: blocks SARS-CoV papain-like protease in a yeast assay. S. cerevisiae expressing SARS-CoV PLpro, growth rescue. Potency, µM (doses to about 32.9 µM), without a hit: top-dose activity, positive = growth rescue, usual class: activators. 330,000 compounds, 0.19% hits. AID 485353; calls by dose curve; also: potency is read from the fitted curve at half-maximal effect; 0% is about no effect; nearly all actives have a fitted effect of over 55% in size
Marburg entry inh: inhibitors of Marburg virus binding or cell entry; Marburg virus pseudotyped entry inhibition, cell reporter; AID 540276; 300,000 compounds, 1.8% hits; Potency, µM (highest dose often 37.8 µM), for inactives: at the top dose activity change, negative = inhibition, usual class: inhibitors; calls by dose curve; tested in HEK293 cells; also: potency is read from the fitted curve at half-maximal effect; % is scaled to controls: 0 for no effect and ±100 for the full control effect
An asterisk follows results filed as active; ? = inconclusive; nt = no result given; [ ] = dose if it differs, or a comment. Only some compounds are listed: those with a hit (about 8% of all), similar ones and a draw of the others.

SMILES	HCMV inh	Lassa entry inh	HCV inhibitor	FMDV inh	SARS PLpro yeast	Marburg entry inh
CC1OC(CC(=O)O)CC2=C1C(=O)c1c(O)cccc1C2=O (centres undefined)	-27	0.56µM*	0.56µM*	3.5µM*	nt	0.5µM*
CSc1nnc(CCNC(=O)/C=C/c2cccc(F)c2)n1-c1ccc(F)cc1	nt	nt	nt	-15%	nt	nt
COc1ccc(C(CCNCc2ccc(N(C)C)cc2)c2ccccc2OC)cc1 (centres undefined)	-22	16µM*	?	?	-2%	?
COc1ccc(OC)c(-c2nnc3n2N=C(c2ccc(OC)c(OCC4CC4)c2)CS3)c1	nt	nt	nt	32µM*	-19%	nt
CC(C(=O)NCc1ccccc1F)n1ccc2cc(S(=O)(=O)N3CCCC3)ccc21 (centres undefined)	2	-1%[46.1 µM]	nt	?	nt	nt
Cc1c(C(=O)NCc2ccccc2C(F)(F)F)sc(=O)n1Cc1cccc(C(F)(F)F)c1	-16	nt	nt	-16%	nt	nt
COc1ccc(-c2cc(=O)c3c(O)c(OC)c(O)cc3o2)cc1	33	nt	-25%	-23%	-4%	nt
COc1ccc(OCC(O)CN2CCC(CN3C(=O)c4cccc5cccc(c45)C3=O)CC2)cc1 (centres undefined)	27	?	?	-16%	-3%	4.5µM*
COc1ccccc1N1CCN(C(=O)c2ccc(-c3ccc(Cl)cc3)o2)CC1	-12	nt	3.2µM*	-21%	-12%	nt
Cc1cc(F)ccc1Oc1cc(NN2CCCCC2)c([N+](=O)[O-])cc1[N+](=O)[O-]	-25	nt	8%	-19%	6%	nt
CCN(CC)c1cccc(OCC(=O)N2c3ccccc3CC2C)c1 (centres undefined)	-77*	nt	?	-5%	7%[6.58 µM]	nt
CCNC(=O)c1cc(NC(=O)COC)cc2nc(-c3ccncc3)n(C)c12	nt	nt	nt	-14%	nt	nt
CCc1cc(-c2[nH]ncc2-c2ccc3c(c2)OCO3)c(O)cc1O	-99*	?	?	nt	-6%	?
COc1ccc(C(=O)Nc2nc3c(s2)Cc2cc(OC)ccc2-3)cc1	?	11%[46.1 µM]	13µM*	10µM*	-15%	8%[46.1 µM]
CC(C)NC(=O)Cn1ccc2cc(S(=O)(=O)N3CCCCCC3)ccc21	-11	12%[46.1 µM]	nt	-15%	nt	nt
CCCOc1cccc(C(=O)Nc2cccc(NC(=O)c3ccc(Cl)cc3Cl)c2)c1	-8	1%[46.1 µM]	nt	-19%	nt	nt
Cc1csc2nc(COC(=O)c3ccc(NC(=O)c4ccccc4Br)cc3)cc(=O)n12	-72*	?	nt	-3%	nt	nt
O=C(CSC1=Nc2ccccc2N=C(c2ccc(F)cc2)C1)Nc1ccc(Cl)cc1	-6	?	nt	3%	nt	nt
COc1cc(NS(=O)(=O)c2ccc3c(c2)oc(=O)n3C)cc(OC)c1OC	?	nt	10µM*	-24%	2%	nt
Cc1nc(C)c(-c2csc(Nc3ccccn3)n2)s1	-20	nt	8.9µM*	-24%	-21%	nt
CCCN1C(=O)COc2ccc(C(=O)c3ccccc3C(=O)O)cc21	-14	3%[46.1 µM]	10%	2%	-1%	1%[46.1 µM]
Cc1ccccc1CNc1ccc(C(CC(N)=O)NC(=O)c2ccccc2)cc1[N+](=O)[O-] (centres undefined)	?	nt	11µM*	-13%	4%	nt
Cc1cccc(Oc2ccc(N)cc2)c1	61	-1%	?	0%	13%	23%
COc1ccc(N2CCN(C(=O)c3oc4ccccc4c3NC(=O)CCc3cc(OC)no3)CC2)cc1	-9	-21%[46.1 µM]	?	25µM*	0%	-18%[46.1 µM]
O=C(O)c1ccc(S(=O)(=O)N(Cl)Cl)cc1	nt	nt	nt	6%	nt	nt
SMILES	HCMV inh	Lassa entry inh	HCV inhibitor	FMDV inh	SARS PLpro yeast	Marburg entry inh
CCCCn1c(=O)nc2n(-c3ccc(Br)cc3)c3ccccc3cc-2c1=O	-6	-1%[46.1 µM]	nt	-8%	nt	nt
Cc1cc(C(=O)CSc2nc(N)cc(=O)[nH]2)c(C)n1CC1CCCO1 (centres undefined)	-9	-20%[46.1 µM]	?	?	2%	-4%[46.1 µM]
Cc1ccc(C(C)CCN2CCOc3ccc(CN4CCOCC4)cc3C2)o1 (centres undefined)	nt	nt	nt	-8%	nt	nt
CCCCc1ccc(NC(=O)C(=O)NCCN2CCN(Cc3ccc([N+](=O)[O-])cc3)CC2)cc1	-60*	nt	?	?	-2%	nt
CCCS(=O)(=O)NCCc1sc2nc(-c3ccc(Cl)cc3)nn2c1C	-66*	?	nt	-16%	nt	nt
CN(C)c1ccc(C(=O)N[C@H]2CC[C@@]34CCCN3C(=O)CCC[C@H]4[C@H]2Cc2ccccc2)cc1	-32	nt	nt	nt	nt	nt
